The source made the active and inactive calls. The calls were made as follows: active = hit-call score of the fitted dose curve at least 0.9, where 1 is the maximum; inactive = score below 0.9.
Each compound was assayed on Lipoprotein lipase (LPL), LPL (gene 4023) (assay: LTEA_HepaRG_LPL: Life Technologies and Expression Analysis (LTEA) Assay for Lipoprotein lipase (LPL) using HepaRG (AID 2283515)). Settings: mRNA level, 48 h; actives raise or lower the signal.
Outline: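 Read-out is LPL transcript level by qRT-PCR, normalized to three housekeeping genes and fitted bidirectionally against the DMSO control. Human HepaRG cells received chemicals for 48 h at up to 100 uM.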

Compound | outcome | AC50
CSC(=O)c1c(C(F)F)nc(C(F)(F)F)c(C(=O)SC)c1CC(C)C | inactive | –
CCOc1cc(C(C)(C)C)ccc1C1COC(c2c(F)cccc2F)=N1 (stereo not given) | – | 52.9 µM (active)
COC(=O)N(C(=O)N1CO[C@@]2(C(=O)OC)Cc3cc(Cl)ccc3C2=N1)c1ccc(OC(F)(F)F)cc1 | – | 2.97 µM (active)
CC(C)N1C(=O)c2ccccc2NS1(=O)=O | inactive | –
CCCC(=NOCC)C1=C(O)CC(CC(C)SCC)CC1=O (stereo not given) | inactive | –
C=CCOC(=O)C(C)(C)OC(=O)c1cc(-n2c(=O)cc(C(F)(F)F)n(C)c2=O)ccc1Cl | inactive | –
CC(C)Oc1cccc(NC(=O)c2ccccc2C(F)(F)F)c1 | inactive | –
CC(C)NC(=O)N1CC(=O)N(c2cc(Cl)cc(Cl)c2)C1=O | – | 14.6 µM (active)
CC(C)(C)C(=O)C(Oc1ccc(Cl)cc1)n1cncn1 (stereo not given) | inactive | –
CC1(C)CCC(=Cc2ccc(Cl)cc2)C1(O)Cn1cncn1 (stereo not given) | inactive | –
COCC(=O)N(c1c(C)cccc1C)C(C)C(=O)OC (stereo not given) | inactive | –
CCOc1nc(F)cc2nc(S(=O)(=O)Nc3c(Cl)cccc3Cl)nn12 | inactive | –
COP(=O)(OC)O/C(C)=C/C(=O)N(C)C | inactive | –
CC(C)N1C(=O)N(c2ccccc2)CSC1=NC(C)(C)C | – | 78.7 µM (active)

These compounds were tested on MicroRNA 122 (MIR122), gene 406906 (assay: LTEA_HepaRG_MIR122: Life Technologies and Expression Analysis (LTEA) Assay for MicroRNA 122 (MIR122) using HepaRG (AID 2283516; also: the transcript read is the microRNA miR-122)). Settings: mRNA level, 48 h; actives raise or lower the signal.
Outline: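 Differentiated human HepaRG cells were exposed 48 h in serum-free induction medium to eight half-log concentrations (top 100 uM, 0.5% DMSO). Transcript level was measured by TaqMan qRT-PCR, normalized to ACTB, GAPDH and POLR2A, and fitted bidirectionally versus DMSO.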

Compound | outcome | AC50
COCC(C)N(C(=O)CCl)c1c(C)csc1C (stereo not given) | inactive | –
COC(=O)c1c(C(F)F)nc(C(F)(F)F)c(C2=NCCS2)c1CC(C)C | inactive | –
Cn1c(-c2ccccc2)cc(-c2ccccc2)[n+]1C | – | 28.7 µM (active)
COC(=O)NS(=O)(=O)c1ccc(N)cc1 | inactive | –
CC(C)Nc1nc(Cl)nc(NC(C)C)n1 | inactive | –
COC(=O)NC(=S)Nc1ccccc1NC(=S)NC(=O)OC | inactive | –
Clc1cccc(C(Cl)(Cl)Cl)n1 | inactive | –
COP(=S)(OC)Oc1ccc([N+](=O)[O-])c(C)c1 | inactive | –
CCOP(=S)(OCC)Oc1nc(Cl)n(C(C)C)n1 | inactive | –
COc1cc(Cl)c(OC)cc1Cl | inactive | –
CCCCC(O)(Cn1cncn1)c1ccc(Cl)cc1Cl (stereo not given) | – | 77 µM (active)
CNC(=O)N(C)c1nnc(C(C)(C)C)s1 | inactive | –
O=C(Nc1ccccc1-c1ccc(Cl)cc1)c1cccnc1Cl | inactive | –
CCNC(=O)NC(=O)C(C#N)=NOC | inactive | –
CCN(CC)C(=O)C(C)Oc1cccc2ccccc12 (stereo not given) | – | 81.1 µM (active)
CC1(C)CON(Cc2ccccc2Cl)C1=O | inactive | –
CCOc1nc(C(Cl)(Cl)Cl)ns1 | – | 0.682 µM (active)
CN=C=S | inactive | –

Compound | outcome | AC50
C=C(C)CN(CC)c1c([N+](=O)[O-])cc(C(F)(F)F)cc1[N+](=O)[O-] | inactive | –
Nc1c(Cl)c(Cl)nc(C(=O)O)c1Cl | inactive | –
CC1(C)C(C=C(Cl)Cl)C1C(=O)OC(C#N)c1cccc(Oc2ccccc2)c1 (stereo not given) | inactive | –
Cc1cnc(C2=NC(C)(C(C)C)C(=O)N2)c(C(=O)O)c1 (stereo not given) | inactive | –
CSC(=O)c1c(C(F)F)nc(C(F)(F)F)c(C(=O)SC)c1CC(C)C | – | 49.8 µM (active)
CCOc1cc(C(C)(C)C)ccc1C1COC(c2c(F)cccc2F)=N1 (stereo not given) | inactive | –
COC(=O)N(C(=O)N1CO[C@@]2(C(=O)OC)Cc3cc(Cl)ccc3C2=N1)c1ccc(OC(F)(F)F)cc1 | – | 40 µM (active)
CC(C)N1C(=O)c2ccccc2NS1(=O)=O | inactive | –
CCCC(=NOCC)C1=C(O)CC(CC(C)SCC)CC1=O (stereo not given) | inactive | –
C=CCOC(=O)C(C)(C)OC(=O)c1cc(-n2c(=O)cc(C(F)(F)F)n(C)c2=O)ccc1Cl | inactive | –
CC(C)Oc1cccc(NC(=O)c2ccccc2C(F)(F)F)c1 | inactive | –
CC(C)NC(=O)N1CC(=O)N(c2cc(Cl)cc(Cl)c2)C1=O | inactive | –
CC(C)(C)C(=O)C(Oc1ccc(Cl)cc1)n1cncn1 (stereo not given) | inactive | –
CC1(C)CCC(=Cc2ccc(Cl)cc2)C1(O)Cn1cncn1 (stereo not given) | inactive | –
COCC(=O)N(c1c(C)cccc1C)C(C)C(=O)OC (stereo not given) | inactive | –
CCOc1nc(F)cc2nc(S(=O)(=O)Nc3c(Cl)cccc3Cl)nn12 | inactive | –
COP(=O)(OC)O/C(C)=C/C(=O)N(C)C | inactive | –
CC(C)N1C(=O)N(c2ccccc2)CSC1=NC(C)(C)C | – | 81.4 µM (active)

What follows are compounds tested on matrix metalloproteinase-10 (MMP10), MMP10 (gene 4319) (assay: LTEA_HepaRG_MMP10: Life Technologies and Expression Analysis (LTEA) Assay for matrix metalloproteinase-10 (MMP10) using HepaRG (AID 2283517)). Settings: mRNA level, 48 h; actives raise or lower the signal.
Outline: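 Gain or loss of MMP10 mRNA is fitted relative to the 0.5% DMSO vehicle. The human hepatic line HepaRG receives a 48-hour serum-free exposure, in duplicate, with a maximum concentration of 100 uM.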

Compound | outcome | AC50
COCC(C)N(C(=O)CCl)c1c(C)csc1C (stereo not given) | inactive | –
COC(=O)c1c(C(F)F)nc(C(F)(F)F)c(C2=NCCS2)c1CC(C)C | inactive | –
COC(=O)NS(=O)(=O)c1ccc(N)cc1 | inactive | –
CC(C)Nc1nc(Cl)nc(NC(C)C)n1 | inactive | –
COC(=O)NC(=S)Nc1ccccc1NC(=S)NC(=O)OC | inactive | –
Clc1cccc(C(Cl)(Cl)Cl)n1 | inactive | –
COP(=S)(OC)Oc1ccc([N+](=O)[O-])c(C)c1 | inactive | –
CCOP(=S)(OCC)Oc1nc(Cl)n(C(C)C)n1 | inactive | –
COc1cc(Cl)c(OC)cc1Cl | inactive | –
CCCCC(O)(Cn1cncn1)c1ccc(Cl)cc1Cl (stereo not given) | – | 67.4 µM (active)
CNC(=O)N(C)c1nnc(C(C)(C)C)s1 | inactive | –
O=C(Nc1ccccc1-c1ccc(Cl)cc1)c1cccnc1Cl | inactive | –
CCNC(=O)NC(=O)C(C#N)=NOC | inactive | –
CCN(CC)C(=O)C(C)Oc1cccc2ccccc12 (stereo not given) | inactive | –
CC1(C)CON(Cc2ccccc2Cl)C1=O | inactive | –
CCOc1nc(C(Cl)(Cl)Cl)ns1 | inactive | –
CN=C=S | inactive | –
C=C(C)CN(CC)c1c([N+](=O)[O-])cc(C(F)(F)F)cc1[N+](=O)[O-] | inactive | –

Compound | outcome | AC50
Nc1c(Cl)c(Cl)nc(C(=O)O)c1Cl | inactive | –
CC1(C)C(C=C(Cl)Cl)C1C(=O)OC(C#N)c1cccc(Oc2ccccc2)c1 (stereo not given) | inactive | –
Cc1cnc(C2=NC(C)(C(C)C)C(=O)N2)c(C(=O)O)c1 (stereo not given) | inactive | –
CSC(=O)c1c(C(F)F)nc(C(F)(F)F)c(C(=O)SC)c1CC(C)C | inactive | –
CCOc1cc(C(C)(C)C)ccc1C1COC(c2c(F)cccc2F)=N1 (stereo not given) | inactive | –
COC(=O)N(C(=O)N1CO[C@@]2(C(=O)OC)Cc3cc(Cl)ccc3C2=N1)c1ccc(OC(F)(F)F)cc1 | inactive | –
CC(C)N1C(=O)c2ccccc2NS1(=O)=O | inactive | –
CCCC(=NOCC)C1=C(O)CC(CC(C)SCC)CC1=O (stereo not given) | inactive | –
C=CCOC(=O)C(C)(C)OC(=O)c1cc(-n2c(=O)cc(C(F)(F)F)n(C)c2=O)ccc1Cl | inactive | –
CC(C)Oc1cccc(NC(=O)c2ccccc2C(F)(F)F)c1 | inactive | –
CC(C)NC(=O)N1CC(=O)N(c2cc(Cl)cc(Cl)c2)C1=O | inactive | –
CC(C)(C)C(=O)C(Oc1ccc(Cl)cc1)n1cncn1 (stereo not given) | inactive | –
CC1(C)CCC(=Cc2ccc(Cl)cc2)C1(O)Cn1cncn1 (stereo not given) | inactive | –
COCC(=O)N(c1c(C)cccc1C)C(C)C(=O)OC (stereo not given) | inactive | –
CCOc1nc(F)cc2nc(S(=O)(=O)Nc3c(Cl)cccc3Cl)nn12 | inactive | –
COP(=O)(OC)O/C(C)=C/C(=O)N(C)C | inactive | –
CC(C)N1C(=O)N(c2ccccc2)CSC1=NC(C)(C)C | inactive | –

Reference: PubChem BioAssay (EPA / NIEHS)
